Experimental data reported in ChEMBL document CHEMBL1961873, “Compounds: GSK PKIS; Assays: Nanosyn kinase panel” (2012).

target: Serine/threonine-protein kinase SIK1 (Homo sapiens) (UniProt P57059); conditions: at 0.1 µM
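Also: reported as mean inhibition, part of the GSK PKIS screen.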

Serine/threonine-protein kinase SIK1 (Homo sapiens), sequence (P57059 whole entry): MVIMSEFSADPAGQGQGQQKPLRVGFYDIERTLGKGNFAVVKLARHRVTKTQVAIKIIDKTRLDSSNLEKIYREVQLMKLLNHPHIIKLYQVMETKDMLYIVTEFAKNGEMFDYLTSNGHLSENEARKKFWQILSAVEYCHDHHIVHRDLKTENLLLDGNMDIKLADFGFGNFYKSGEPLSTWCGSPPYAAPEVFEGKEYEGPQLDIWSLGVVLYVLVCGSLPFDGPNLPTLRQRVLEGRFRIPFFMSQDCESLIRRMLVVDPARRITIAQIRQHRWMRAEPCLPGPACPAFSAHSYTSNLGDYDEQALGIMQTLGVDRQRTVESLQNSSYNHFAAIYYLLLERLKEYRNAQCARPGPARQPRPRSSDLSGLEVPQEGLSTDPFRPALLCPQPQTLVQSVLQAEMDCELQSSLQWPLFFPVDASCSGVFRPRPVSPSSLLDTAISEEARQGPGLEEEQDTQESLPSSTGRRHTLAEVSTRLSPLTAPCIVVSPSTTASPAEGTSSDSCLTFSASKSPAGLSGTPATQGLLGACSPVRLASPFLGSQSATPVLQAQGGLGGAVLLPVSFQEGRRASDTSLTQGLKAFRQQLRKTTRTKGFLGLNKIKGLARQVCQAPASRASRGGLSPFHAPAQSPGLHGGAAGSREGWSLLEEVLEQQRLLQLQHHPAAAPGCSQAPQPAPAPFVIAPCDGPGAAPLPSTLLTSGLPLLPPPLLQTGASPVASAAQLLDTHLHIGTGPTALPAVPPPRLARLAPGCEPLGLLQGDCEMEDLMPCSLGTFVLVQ

Row | Structure (SMILES) | inhibition [%]
1 | NC(=O)c1cc(-c2ccncc2)cc(-c2ccccc2)c1N | 5.39
2 | COc1cc2ncn(-c3cc(OCc4cccs4)c(C(N)=O)s3)c2cc1OC | 4.36
3 | COc1ccc(C2=C(N3CCc4ccccc43)C(=O)NC2=O)cc1 | 8.63
4 | NS(=O)(=O)c1ccc(N/N=C2\C(=O)Nc3ccc(C(=O)NCCCn4ccnc4)cc32)cc1 | 7.49
5 | O=C(Nc1n[nH]c2nc(-c3ccc(O)cc3)c(Br)cc12)C1CC1 | 6.92
6 | Clc1ccc(CNc2nccc(-c3cnn4ncccc34)n2)cc1 | 0.93
7 | CS(=O)(=O)CCNCc1ccc(-c2ccc3ncnc(Nc4ccc(OCc5ccccc5)c(Br)c4)c3c2)o1 | 2.19
8 | c1ccc(Oc2ccc(Nc3ncc(-c4ccccc4)o3)cc2)cc1 | 2.57
9 | Cc1ccc(NC(=O)c2ccoc2)cc1-c1ccc(C(=O)NCC2CC2)cc1 | 2.51
10 | C/C(Nc1ccc(S(N)(=O)=O)cc1)=C1/C(=O)Nc2ccccc21 | -7.25
11 | Fc1ccc(-c2c(-c3ccncc3)nc3n2CCS3)cc1 | 5
12 | O=C(Nc1ccc(Oc2ccc3[nH]c(NC(=O)c4ccccc4)nc3c2)cc1)Nc1cc(C(F)(F)F)ccc1F | 5.14
13 | O=C1NC(=O)C(c2cccc(Cl)c2)=C1Nc1ccc(Cl)c(C(=O)O)c1 | 4.05
14 | NS(=O)(=O)c1ccc(Nc2cc(-c3ccc(O)c(F)c3)n[nH]2)cc1 | -8.2
15 | COC(=O)Nc1nc2ccc(Sc3ccc(NC(=O)Nc4cc(C(F)(F)F)ccc4F)cc3)cc2[nH]1 | 3.94
16 | Cc1nnc(-c2ccc(C)c(-c3ccc(C(=O)NCc4ccc(Cl)cc4)cc3)c2)o1 | 1.09
17 | COc1ccc2ncn(-c3cc(O[C@H](C)c4ccccc4Cl)c(C(N)=O)s3)c2c1 | 4.44

Row | Structure (SMILES) | inhibition [%]
18 | COc1cc(N2CCN(C(C)C)CC2)ccc1Nc1nc(Nc2ccc(F)cc2C(=O)NC[C@@H](O)CO)c2cc[nH]c2n1 | 1.88
19 | NS(=O)(=O)c1ccc(N/N=C2\C(=O)Nc3ccc(-c4cnco4)cc32)cc1 | 1.71
20 | CN1CCN(CCCNc2nc3ccc(Oc4ccc(NC(=O)Nc5cc(C(F)(F)F)ccc5F)cc4)cc3[nH]2)CC1 | 0.75
21 | Fc1ccc(-c2ncn(C3CCNCC3)c2-c2ccnc(Oc3ccc(Oc4ccccc4)cc3)n2)cc1 | 7.97
22 | COc1cc(Nc2ncc3c(C)nc(-c4cccc(Oc5ccccc5)c4)n3n2)cc(OC)c1OC | 3.67
23 | CCc1ccc(Oc2nccc(-c3c(-c4ccc(F)cc4)ncn3C3CCNCC3)n2)cc1 | 5.66
24 | Cc1ccc(C(=O)NC(C)C)cc1-c1ccc(C(=O)NCC2CC2)cc1 | -0.49
25 | COc1cccc(-n2cnc3c(N/N=C/c4ccncc4)ncnc32)c1 | 1.88
26 | Fc1ccc(-c2ncn(C3CCNCC3)c2-c2ccnc(Oc3ccc4c(c3)OCO4)n2)cc1 | 5.99
27 | O=C(NCC1CC1)c1ccc(-c2cccc(C(=O)NC3CC3)c2)cc1 | 0.25
28 | C#Cc1cccc(Nc2ncnc3ccc(OCCCCNCCS(C)(=O)=O)cc23)c1 | 8.26
29 | NCc1ccc(-n2c(-c3nonc3N)nc3cnccc32)cc1 | 5.74
30 | O=C(Nc1n[nH]c2cc(-c3ccccc3)ccc12)C1CC1 | 5.14
31 | CCS(=O)(=O)c1ccc(OC)c(Nc2ncc(-c3cccc(-c4ccccc4F)c3)o2)c1 | 0.43
32 | CNC(=O)c1cncc(/C=C/c2c(C)cccc2C)c1 | 26.2
33 | CCC(=O)Nc1ccc(C)c(-c2ccc(C(=O)NCC3CC3)cc2)c1 | 4.61
34 | c1ccc(-c2n[nH]cc2-c2ccnc(-c3ccc(OCCN4CCOCC4)cc3)c2)nc1 | 0.04
